Data taken from PubChem BioAssay AID2718 (Broad Institute, 2010).
Screen size: about 320,000 compounds; about 480 (0.15%) were called active. Another 1% or so got no clear call; they are omitted. Only a selection was taken, and actives are over-represented in it overall. Unmarked numbers belong to inactive results. Rule as the data show it: active = inhibition above about 26% (passing the limit was not always enough); inconclusive = no clear call, values can overlap the other calls.

Each compound was assayed against Histone deacetylase 3 (Homo sapiens) (UniProt O15379) (assay: HDAC3 deacetylase inhibitors, primary screen, biochemical, fluorescence, cell-free homogeneous (AID 2718)). Conditions: recombinant HDAC3, fluorogenic peptide/trypsin coupled, at 8.3 µM, active compounds read high.
Sequence of Histone deacetylase 3 (Homo sapiens) (O15379 whole entry, looked up): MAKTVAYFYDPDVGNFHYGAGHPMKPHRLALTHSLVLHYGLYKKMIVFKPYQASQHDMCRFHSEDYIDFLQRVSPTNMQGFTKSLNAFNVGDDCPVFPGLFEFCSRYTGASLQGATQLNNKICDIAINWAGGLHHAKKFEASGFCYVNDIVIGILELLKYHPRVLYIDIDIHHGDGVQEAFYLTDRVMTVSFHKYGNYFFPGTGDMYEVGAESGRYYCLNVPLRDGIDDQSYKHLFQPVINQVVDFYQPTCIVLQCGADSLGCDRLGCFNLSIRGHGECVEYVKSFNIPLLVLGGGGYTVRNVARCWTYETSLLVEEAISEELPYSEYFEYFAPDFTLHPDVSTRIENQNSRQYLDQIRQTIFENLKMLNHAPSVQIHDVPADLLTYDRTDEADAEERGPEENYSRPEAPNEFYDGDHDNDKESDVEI

Row | SMILES | inhibition
1 | CSc1cccc(NC(=S)N(C(C)C)C(C)c2ccccn2)c1 (centres undefined) | -0.0363%
2 | COc1cc(NC(=O)COC(=O)c2cc(S(=O)(=O)N3CCOCC3)ccc2F)cc(OC)c1 | -6.13%
3 | COc1cccc(NC(=O)C2C(c3ccccc3)C2(Cl)Cl)c1 (centres undefined) | 10.8%
4 | Cc1ccc(NC(=O)Cc2nc(COC(=O)C(C)NS(=O)(=O)c3ccc(C)cc3)cs2)cc1 (centres undefined) | 1.23%
5 | O=C(COC(=O)c1cccc(Cl)c1)NC(=O)NCc1ccccc1 | 1.01%
6 | CC(=O)c1nn(-c2ccc(C)cc2)cc1C(=O)c1cccc(Br)c1 | 7.63%
7 | Cc1ccc(/C=N/NC(=O)C(NC(=O)c2ccccc2)c2n[nH]c(=O)c3ccccc23)cc1 (centres undefined) | 15%
8 | O=C(CCNC(=O)c1ccc(Br)cc1)NCC(c1ccco1)N1CCCCC1 (centres undefined) | 2.98%
9 | CCN(C(=O)COC(=O)c1ccccc1O)c1cccc2ccccc12 | 2.66%
10 | Nn1c(SCC(=O)NC2CCCc3ccccc32)nnc1C1CC1 (centres undefined) | 2.63%
11 | COCCCNC(=S)N(CCN(C)C)Cc1cc2cc3c(cc2[nH]c1=O)OCCO3 | 54.7% (active)
12 | CCOc1ccc(NS(=O)(=O)c2cc(C)c(C)cc2C)cc1 | 2.58%
13 | C#CCOCCOCCOCCNc1nc(N2CCN(C(=O)CCCCCCCCCCNC(=O)Cn3cc(CCCCCN)nn3)CC2)nc(N2CCN(C(=O)CCCCCCCCCCNC(=O)[C@H](CO)n3cc(CCCSC)nn3)CC2)n1 | 22.2%
14 | COCCN(CCOC)S(=O)(=O)NC[C@H]1O[C@@H](n2cnc3c(N)ncnc32)[C@H](O)[C@@H]1O | -1.58%
15 | CN(C(=O)c1ccccc1)c1nccnc1C#N | 2.83%
16 | CC[C@@H]1CCCCc2ccccc2[C@@H](C(=O)C[C@H](O)CC(C)=O)OC1=O | -4.02%
17 | Clc1cccc(Cl)c1Cn1nnc(-c2cccs2)n1 | -9.16%
18 | C=C(Br)CN1CCN(CC(=C)Br)CC1 | -3.73%
19 | O=C(COC(=O)c1ccc(Br)o1)NC12CC3CC(CC(C3)C1)C2 | -3.01%
20 | Cc1nc(CC(=O)NNS(=O)(=O)c2ccc(F)c(Cl)c2)cs1 | -5.91%
21 | Cc1c(CCO)c(=O)[nH]n1C(=O)c1c(F)cccc1F | -6.64%
22 | CNC(=O)NC(=O)C(OC(=O)c1cccc(S(=O)(=O)N2CCCCC2)c1)c1ccccc1 (centres undefined) | 30.1% (active)
23 | CC1COC2C(O1)N(S(C)(=O)=O)CCN2S(C)(=O)=O (centres undefined) | -8.42%
24 | C#CCOCCOCCOCCNc1nc(N2CCN(C(=O)CCCCCCCCCCNC(=O)[C@H](CCCCN)n3cc(C)nn3)CC2)nc(N2CCN(C(=O)CCCCCCCCCCNC(=O)[C@H](CO)n3cc(CCCSC)nn3)CC2)n1 | 17.4%
25 | CCOc1cc(C(C(=O)NCC2CCCO2)N(C(=O)Cn2nnc3ccccc32)c2cccc(OC)c2)ccc1O (centres undefined) | -5.33%

Row | SMILES | inhibition
26 | Cc1ccc(C)c(S(=O)(=O)N2CCN(c3ncnc4sccc34)CC2)c1 | 8.6%
27 | CS(=O)(=O)c1ccc(Cl)c(NC(=O)COC(=O)c2cccc(S(=O)(=O)N3CCCC3)c2)c1 | 5.04%
28 | COc1ccc(S(=O)(=O)N(C)C[C@@H]2Oc3ccc(NC(=O)Nc4c(C)noc4C)cc3C(=O)N([C@H](C)CO)C[C@@H]2C)cc1 | -1.76%
29 | C[C@H]1COC(=O)[C@H](CC(=O)OC(C)(C)C)C/C=C\C[C@@H](CC(=O)N[C@H](CO)Cc2ccccc2)C(=O)N1 | -4.05%
30 | Nc1ccc(N=Nc2ccccc2Cl)c(N)n1 | 14.3%
31 | O=C(CCNC(=O)c1ccccc1)NN=Cc1ccc(Br)o1 | 4.25%
32 | O=C(Cn1cnc2c(OCc3ccccc3)ncnc21)NCCCn1ccnc1 | -4.2%
33 | CN(C)C(=O)c1cccn(Cc2cccc(C(F)(F)F)c2)c1=O | 0.89%
34 | Cc1ccsc1C(=O)NNC(=O)COc1ccc(Br)cc1 | -2.82%
35 | C=CCC[C@H](Cc1ccc(F)cc1)C(=O)OC[C@@H](Cc1c[nH]c2ccccc12)NC(=O)[C@H](CC=C)CC(=O)N[C@H](CO)Cc1ccccc1 | 6.12%
36 | C=CCC[C@H](Cc1ccc(F)cc1)C(=O)OC[C@@H](NC(=O)[C@@H](CC=C)CC(=O)N[C@H](CO)Cc1ccccc1)C(C)(C)C | 41.7% (active)
37 | CCC(CO)Oc1cc(NC(=O)c2cccc(F)c2)c2ncn(C(C)C)c2c1 (centres undefined) | -0.176%
38 | Cc1ccc(S(=O)(=O)N(CCCN(C)C)Cc2ccc3c(c2)OCO3)cc1 | 5.59%
39 | O=C(O)C1C2C=CC(O2)C1C(=O)NCCc1cccc(Cl)c1 (centres undefined) | -6.57%
40 | COc1ccc(OCC(=O)Nc2ccc(N3CCC(C)CC3)cc2)cc1 | 5.48%
41 | N=c1c2c3c(sc2ncn1N)CCCC3 | 9.19%
42 | CC1(C)CC(=O)C=C(c2ccc(Cl)c(C(F)(F)F)c2)C1 | 3.15%
43 | Clc1ccc2nc(CSc3ccccc3)cn2c1 | 10.1%
44 | CCCCn1c(N)c(N(CCOC)C(=O)COc2c(C)cccc2C)c(=O)[nH]c1=O | -1.76%
45 | CC(C)(C)OC(=O)C[C@@H]1C/C=C\C[C@H](CC(=O)N[C@@H](CO)Cc2ccccc2)C(=O)N[C@H](Cc2ccccc2)COC1=O | -0.452%
46 | CC(C)n1cnc2c(NCc3ccccc3)cc(N[C@@H](CO)Cc3ccccc3)cc21 | 11.4%
47 | S=c1[nH]nc2c3c4c(sc3ncn12)CCCC4 | 42.4% (active)
48 | c1ccc2c(CCN3CCNC[C@H]3Cc3cccc4ccccc34)cccc2c1 | 4.64%
49 | CC(=O)c1ccc(NC(=O)CSc2nc3ccccc3c(=O)n2CCCN2CCOCC2)cc1 | 12.2%
